Measured values taken from ChEMBL document CHEMBL3988442, “University of Dundee, Small-Polar-MMV Screening Library” (2021).

These molecules were tested against Shiga toxin 2 (Escherichia coli O157:H7) (UniProt P09385+P09386) (assay: E. coli 0.157:H7 Shiga Toxin SOP - stx2 screening assay). Conditions: 30 µM.
Assay type: functional
Parameters: scale not given: direction of the effect not stated beside the values

| SMILES | Percent Effect [%] |
| --- | --- |
| CC(NC(=O)Nc1cc(F)ccc1N1CCCCC1)c1nncn1C (stereo not given) | 20.1 |
| O=C(c1ccc[nH]1)N1CCC(c2nccn2Cc2ccncc2)CC1 | -10.8 |
| Cc1oc(-c2nc(C#N)c(N(C)C)o2)cc1S(=O)(=O)N1CCCC1 | -18.1 |
| COCC(=O)N1CC[C@@H](O)[C@@H]1Cc1ccccc1 | 3.46 |
| Cn1cccc1-c1cc(C(=O)N2CC(c3cccnc3)C2)[nH]n1 | -50.6 |
| CC(C)CN1CCN(Cc2nc3ccccc3[nH]2)[C@H]2CS(=O)(=O)C[C@H]21 | -16.9 |
| CC1(C)CN(C(=O)NCCc2ccn(-c3ccccc3)n2)CCO1 | 16.6 |
| O=C([C@H]1C[C@H]2OCC[C@H]2N(CCc2ccccc2)C1)N1CCCCO1 | 6.49 |
| N#Cc1ccc(CN2CCC(c3ccnn3CCO)CC2)cc1 | 23.2 |
| Cc1ccc(CN2CCC3(C2)C(=O)N(CC(C)C)c2ccccc23)s1 (stereo not given) | -42.5 |
| CCN(C(=O)c1ccc(-n2ncc(C#N)c2N)cc1)C1CCCC1 | 6.02 |
| CC(=O)N1CCCC1c1ccc(C(=O)N2CCOCC2)s1 (stereo not given) | -18.8 |
| O=C(NCCCNC(=O)c1cccc(O)c1)NCc1ccccc1F | -41.9 |
| Cc1cccc(CNC(CN2CCN(C)CC2)c2ccccc2)c1 (stereo not given) | -5.1 |
| CCN(CC)S(=O)(=O)N1CCCC(c2ccc(C(=O)O)cc2)C1 (stereo not given) | -2.52 |
| c1cnn(CC2CN(CC3CCCC3)CCO2)c1 (stereo not given) | -0.337 |
| CN(C)Cc1ccnc(C2CCCN2Cc2cc[nH]n2)n1 (stereo not given) | 9.83 |
| CCOC1CCCN(C(=O)NCCc2ccn(-c3ccccc3)n2)C1 (stereo not given) | 12.9 |
| CCn1cnnc1C1CCN(C(=O)c2cnc3ccccc3n2)CC1 | -10.9 |
| COc1cccc(OCCNC(=O)CN2CCN(C)CC2C)c1 (stereo not given) | -14.9 |

| SMILES | Percent Effect [%] |
| --- | --- |
| Cc1cc(C2CCCN(C(=O)CN3CCN(C)CC3)C2)n[nH]1 (stereo not given) | 13.2 |
| COCCN1CCC2(CCCN(C(=O)c3cnoc3C)C2)C1=O (stereo not given) | -23 |
| CC(NCc1ccccc1Br)c1ccc2[nH]c(=O)[nH]c2c1 (stereo not given) | -5.76 |
| CCN(Cc1nc2c(cnn2C)c(=O)[nH]1)c1cccc(Cl)c1 | 19.9 |
| CC(C)(NCC(=O)NCCC#N)c1ccc2c(c1)OCCO2 | 14.2 |
| COc1ccccc1CC1CCCN(CC(N)=O)C1 (stereo not given) | 28.2 |
| Cc1cnc(Nc2nccnc2C2CCN(C)CC2)s1 | -20.6 |
| COc1cc2nc(C)n(CC(=O)NCCCN(C)C)c(=O)c2cc1OC | -51.4 |
| O=C(O)c1nnn(-c2ccc(F)c(F)c2)c1-c1ccncc1 | -13 |
| Cc1ncsc1CN1CC[C@H]2OCC[C@@]2(C(=O)NC(C)C)C1 | -7.46 |
| CC(=O)N1CCCn2nc(CNS(=O)(=O)N3CCCCCC3)cc2C1 | -4.22 |
| O=C(Nc1cc(F)ccc1OCC1CCCO1)c1ccccn1 (stereo not given) | 37.1 |
| Cn1cc(CN2CCCN(C(=O)c3cc(Cl)cn3C)CC2)cn1 | 22.7 |
| CC(C)c1cc(NC(=O)c2ccc(NC3CC3)nc2)[nH]n1 | -52 |
| Cn1cc(S(=O)(=O)N2CCCC2CC(=O)c2cccs2)cn1 (stereo not given) | -9.63 |
| CCc1[nH]ncc1C(=O)N1CCCC(n2nc(C)nc2C)C1 (stereo not given) | 12.8 |
| O=C(c1ccccc1-c1ccccc1)N1CCOC2(CNCCOC2)C1 (stereo not given) | -1.85 |
| CN(Cc1cn2c(n1)CN(C1CCOC1)CC2)Cc1ccco1 (stereo not given) | -24.2 |
| CCN1CCC(CNC(=O)C2(c3cccc(C)c3)CC2)C1 (stereo not given) | 1.34 |
| O=C(Cn1nc2c(cc1=O)CCCC2)N[C@@H](C(=O)O)c1ccccc1 | -35.6 |
